# Source: the supplement of paper PMC8728848
# This is one part of a sample in which the strongest signals are shown more often than they occur.
# Key:
# Experiment in all cases: glycan array binding signal (z-score within array); higher = stronger binding
# GlcNAc(b1-3)Gal(b1-4)Glc = details: glycan notation: IUPAC condensed, linker removed
# Procedure, shortened: (§1)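 Arrays were curated from the Consortium for Functional Glycomics database, 3228 in total, and kept only where the protein sequence was available. Binding is expressed as a within-array Z-score. This score was averaged across arrays of the same protein sequence at different concentrations or buffers and across linkers, and negative values can be read as non-binding.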
# GlcNAc(b1-3)Gal = details: glycan notation: IUPAC condensed, linker removed
# Procedure, shortened: as §1
# [1] = test system: GlcNAc(b1-3)Gal(b1-4)GlcNAc(b1-3)Gal(b1-4)GlcNAc(b1-2)Man(a1-3)[GlcNAc(b1-3)Gal(b1-4)GlcNAc(b1-3)Gal(b1-4)GlcNAc(b1-2)Man(a1-6)]Man(b1-4)GlcNAc(b1-4)[Fuc(a1-6)]GlcNAc; details: glycan notation: IUPAC condensed, linker removed
# Procedure, shortened: as §1
# [2] = test system: GlcNAc(b1-3)Gal(b1-4)GlcNAc(b1-3)Gal(b1-4)GlcNAc(b1-2)[GlcNAc(b1-3)Gal(b1-4)GlcNAc(b1-3)Gal(b1-4)GlcNAc(b1-6)]Man(a1-6)[GlcNAc(b1-3)Gal(b1-4)GlcNAc(b1-3)Gal(b1-4)GlcNAc(b1-2)Man(a1-3)]Man(b1-4)GlcNAc(b1-4)[Fuc(a1-6)]GlcNAc; details: glycan notation: IUPAC condensed, linker removed
# Procedure, shortened: as §1
# [3] = test system: GlcNAc(b1-3)Gal(b1-4)GlcNAc(b1-3)Gal(b1-4)GlcNAc(b1-3)Gal(b1-4)GlcNAc(b1-2)Man(a1-3)[GlcNAc(b1-3)Gal(b1-4)GlcNAc(b1-3)Gal(b1-4)GlcNAc(b1-3)Gal(b1-4)GlcNAc(b1-2)Man(a1-6)]Man(b1-4)GlcNAc(b1-4)GlcNAc; details: glycan notation: IUPAC condensed, linker removed
# Procedure, shortened: as §1
# [4] = test system: GlcNAc(b1-3)Gal(b1-4)GlcNAc(b1-3)Gal(b1-4)GlcNAc(b1-3)Gal(b1-4)GlcNAc(b1-2)[GlcNAc(b1-3)Gal(b1-4)GlcNAc(b1-3)Gal(b1-4)GlcNAc(b1-3)Gal(b1-4)GlcNAc(b1-6)]Man(a1-6)[GlcNAc(b1-3)Gal(b1-4)GlcNAc(b1-3)Gal(b1-4)GlcNAc(b1-3)Gal(b1-4)GlcNAc(b1-2)Man(a1-3)]Man(b1-4)GlcNAc(b1-4)[Fuc(a1-6)]GlcNAc; details: glycan notation: IUPAC condensed, linker removed
# Procedure, shortened: as §1
# [5] = test system: GlcNAc(b1-3)Gal(b1-4)GlcNAc; details: glycan notation: IUPAC condensed, linker removed
# Procedure, shortened: as §1
# [6] = test system: GlcNAc(b1-3)Gal(b1-4)GlcNAc(b1-3)Gal(b1-4)GlcNAc; details: glycan notation: IUPAC condensed, linker removed
# Procedure, shortened: as §1
# [7] = test system: GlcNAc(b1-3)Gal(b1-4)GlcNAc(b1-3)Gal(b1-4)GlcNAc(b1-3)Gal(b1-4)GlcNAc(b1-2)Man(a1-3)[GlcNAc(b1-3)Gal(b1-4)GlcNAc(b1-3)Gal(b1-4)GlcNAc(b1-3)Gal(b1-4)GlcNAc(b1-2)Man(a1-6)]Man(b1-4)GlcNAc(b1-4)[Fuc(a1-6)]GlcNAc; details: glycan notation: IUPAC condensed, linker removed
# Procedure, shortened: as §1
# [8] = test system: GlcNAc(b1-3)Gal(b1-4)GlcNAc(b1-3)Gal(b1-4)GlcNAc(b1-3)Gal(b1-4)GlcNAc(b1-3)Gal(b1-4)GlcNAc(b1-2)Man(a1-3)[GlcNAc(b1-3)Gal(b1-4)GlcNAc(b1-3)Gal(b1-4)GlcNAc(b1-3)Gal(b1-4)GlcNAc(b1-3)Gal(b1-4)GlcNAc(b1-2)Man(a1-6)]Man(b1-4)GlcNAc(b1-4)GlcNAc; details: glycan notation: IUPAC condensed, linker removed; mutation: R125K
# Procedure, shortened: as §1
# Chain of Neurocan (Homo sapiens), O14594 (O14594 other isoform, or with tags, fused parts or gaps): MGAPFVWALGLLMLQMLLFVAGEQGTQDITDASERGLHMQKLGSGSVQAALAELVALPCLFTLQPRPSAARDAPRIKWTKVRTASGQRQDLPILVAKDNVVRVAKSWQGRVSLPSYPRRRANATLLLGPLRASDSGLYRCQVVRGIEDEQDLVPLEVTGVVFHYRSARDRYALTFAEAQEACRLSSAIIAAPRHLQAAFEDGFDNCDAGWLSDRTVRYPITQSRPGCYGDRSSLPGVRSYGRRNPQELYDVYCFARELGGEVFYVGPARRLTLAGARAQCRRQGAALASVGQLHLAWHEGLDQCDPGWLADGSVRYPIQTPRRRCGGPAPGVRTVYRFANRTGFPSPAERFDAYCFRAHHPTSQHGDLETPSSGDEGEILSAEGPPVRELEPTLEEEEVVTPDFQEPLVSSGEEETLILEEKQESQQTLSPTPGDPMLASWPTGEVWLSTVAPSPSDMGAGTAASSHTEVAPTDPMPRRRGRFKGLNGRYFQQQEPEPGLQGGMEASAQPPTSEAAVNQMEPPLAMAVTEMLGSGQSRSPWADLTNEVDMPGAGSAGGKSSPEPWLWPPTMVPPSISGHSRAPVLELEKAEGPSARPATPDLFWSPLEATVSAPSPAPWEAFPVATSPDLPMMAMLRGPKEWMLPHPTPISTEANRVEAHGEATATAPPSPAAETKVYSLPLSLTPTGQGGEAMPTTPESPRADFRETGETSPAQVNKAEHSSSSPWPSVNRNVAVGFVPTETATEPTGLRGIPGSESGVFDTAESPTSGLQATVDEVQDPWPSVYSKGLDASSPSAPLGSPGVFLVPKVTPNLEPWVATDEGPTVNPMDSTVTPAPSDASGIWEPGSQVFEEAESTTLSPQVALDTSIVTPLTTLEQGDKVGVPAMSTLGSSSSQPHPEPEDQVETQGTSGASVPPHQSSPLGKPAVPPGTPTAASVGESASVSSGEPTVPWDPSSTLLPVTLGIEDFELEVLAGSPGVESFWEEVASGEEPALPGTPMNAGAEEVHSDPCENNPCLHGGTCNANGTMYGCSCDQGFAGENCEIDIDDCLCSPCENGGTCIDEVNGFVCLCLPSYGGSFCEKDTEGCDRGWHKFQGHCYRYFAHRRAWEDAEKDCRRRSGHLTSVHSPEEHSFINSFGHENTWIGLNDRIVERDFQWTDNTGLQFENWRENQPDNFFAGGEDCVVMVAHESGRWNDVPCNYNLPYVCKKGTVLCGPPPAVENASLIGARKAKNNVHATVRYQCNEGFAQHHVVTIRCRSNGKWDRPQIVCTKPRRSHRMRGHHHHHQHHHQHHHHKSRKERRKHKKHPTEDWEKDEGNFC
# Chain of wLAT-1A (Homo sapiens), Q01650 (Q01650 whole entry): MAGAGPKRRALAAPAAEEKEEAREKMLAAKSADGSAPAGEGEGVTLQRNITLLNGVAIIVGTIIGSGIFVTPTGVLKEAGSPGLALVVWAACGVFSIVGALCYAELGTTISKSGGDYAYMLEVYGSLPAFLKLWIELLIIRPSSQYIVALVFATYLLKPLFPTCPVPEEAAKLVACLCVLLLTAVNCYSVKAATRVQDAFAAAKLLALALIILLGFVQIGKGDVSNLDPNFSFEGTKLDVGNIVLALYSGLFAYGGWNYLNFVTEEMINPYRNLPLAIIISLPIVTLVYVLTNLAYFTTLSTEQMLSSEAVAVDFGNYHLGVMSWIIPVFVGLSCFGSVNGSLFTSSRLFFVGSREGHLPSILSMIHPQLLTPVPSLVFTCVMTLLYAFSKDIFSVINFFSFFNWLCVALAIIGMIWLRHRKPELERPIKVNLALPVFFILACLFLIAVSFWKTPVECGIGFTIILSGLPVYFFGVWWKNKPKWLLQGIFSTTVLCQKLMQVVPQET
# Chain of SRLC (Mus musculus), Q8VIF6 (Q8VIF6 other isoform, or with tags, fused parts or gaps): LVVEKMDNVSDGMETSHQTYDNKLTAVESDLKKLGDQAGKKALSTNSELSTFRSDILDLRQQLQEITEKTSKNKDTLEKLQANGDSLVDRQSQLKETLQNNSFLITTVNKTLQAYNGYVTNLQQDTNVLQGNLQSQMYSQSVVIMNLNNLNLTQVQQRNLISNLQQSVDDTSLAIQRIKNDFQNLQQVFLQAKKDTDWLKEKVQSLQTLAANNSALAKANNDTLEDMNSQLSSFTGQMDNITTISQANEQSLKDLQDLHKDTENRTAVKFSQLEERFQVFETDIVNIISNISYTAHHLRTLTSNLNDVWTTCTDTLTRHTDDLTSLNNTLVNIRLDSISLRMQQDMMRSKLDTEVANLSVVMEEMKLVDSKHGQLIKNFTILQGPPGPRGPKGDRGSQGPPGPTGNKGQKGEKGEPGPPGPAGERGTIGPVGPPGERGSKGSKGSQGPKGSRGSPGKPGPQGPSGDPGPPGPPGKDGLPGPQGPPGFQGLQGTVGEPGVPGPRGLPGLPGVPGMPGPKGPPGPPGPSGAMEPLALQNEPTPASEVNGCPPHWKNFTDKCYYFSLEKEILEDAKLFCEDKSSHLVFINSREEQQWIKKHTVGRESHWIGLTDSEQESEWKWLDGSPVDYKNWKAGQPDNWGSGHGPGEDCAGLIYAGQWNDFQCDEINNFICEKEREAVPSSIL
# Chain of Regenerating Gene IV (Homo sapiens), Q9BYZ8 (Q9BYZ8 whole entry, looked up): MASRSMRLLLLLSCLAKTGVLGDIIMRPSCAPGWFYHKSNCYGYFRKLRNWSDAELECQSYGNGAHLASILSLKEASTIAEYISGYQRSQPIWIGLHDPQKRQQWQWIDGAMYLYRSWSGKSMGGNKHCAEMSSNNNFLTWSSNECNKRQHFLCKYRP
# Chain of PILRb (Mus musculus), Q2YSF2 (Q2YSF2 entry or part of it): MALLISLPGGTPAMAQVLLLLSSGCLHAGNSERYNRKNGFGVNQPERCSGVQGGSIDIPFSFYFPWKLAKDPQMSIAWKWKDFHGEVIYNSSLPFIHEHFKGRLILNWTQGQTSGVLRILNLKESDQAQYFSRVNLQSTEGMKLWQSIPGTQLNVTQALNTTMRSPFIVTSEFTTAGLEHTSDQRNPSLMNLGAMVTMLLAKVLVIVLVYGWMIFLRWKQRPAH
# Chain of 6RG (Lolium perenne) (chain, as listed by the source): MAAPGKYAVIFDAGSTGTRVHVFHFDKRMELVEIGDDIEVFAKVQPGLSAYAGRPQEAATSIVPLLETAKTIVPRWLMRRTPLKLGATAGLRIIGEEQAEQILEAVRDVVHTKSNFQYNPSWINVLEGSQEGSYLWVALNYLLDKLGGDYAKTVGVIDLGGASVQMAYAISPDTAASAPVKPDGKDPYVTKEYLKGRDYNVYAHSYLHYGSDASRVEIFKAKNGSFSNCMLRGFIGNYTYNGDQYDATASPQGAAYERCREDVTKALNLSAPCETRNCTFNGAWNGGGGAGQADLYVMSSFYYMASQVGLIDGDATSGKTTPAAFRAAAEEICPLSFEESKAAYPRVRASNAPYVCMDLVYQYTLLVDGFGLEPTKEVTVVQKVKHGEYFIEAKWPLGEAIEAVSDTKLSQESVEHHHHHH
# Chain of Avaren (Actinomycete K97) (chain, as listed by the source): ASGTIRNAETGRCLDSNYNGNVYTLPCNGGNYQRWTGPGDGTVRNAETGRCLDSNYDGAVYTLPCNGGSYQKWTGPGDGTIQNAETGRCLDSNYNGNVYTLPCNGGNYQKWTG
substance,measurement,setting,value
"wLAT-1A (Homo sapiens), Q01650",glycan array binding signal (z-score),GlcNAc(b1-3)Gal(b1-4)Glc,-0.411
"Regenerating Gene IV (Homo sapiens), Q9BYZ8",glycan array binding signal (z-score),GlcNAc(b1-3)Gal,-0.345
MpAFP RI GFP (Marinomonas primoryensis),glycan array binding signal (z-score),[1],2.86
same,glycan array binding signal (z-score),[2],1.29
same,glycan array binding signal (z-score),[3],4.26
same,glycan array binding signal (z-score),[4],1.39
"PILRb (Mus musculus), Q2YSF2",glycan array binding signal (z-score),[5],-0.214
"Neurocan (Homo sapiens), O14594",glycan array binding signal (z-score),[5],-1.33
same,glycan array binding signal (z-score),GlcNAc(b1-3)Gal,-0.097
Avaren (Actinomycete K97),glycan array binding signal (z-score),[2],-0.046
6RG (Lolium perenne),glycan array binding signal (z-score),[6],-0.272
"SRLC (Mus musculus), Q8VIF6",glycan array binding signal (z-score),[6],-0.205
"Siglec-8 (Homo sapiens), Q9NYZ4",glycan array binding signal (z-score),[2],0.434
same,glycan array binding signal (z-score),[7],0.693
same,glycan array binding signal (z-score),[8],-0.017
